Source: PubChem (National Center for Advancing Translational Sciences (NCATS))
The list is not random: actives were taken first. Their share in the collection is about 19%.
DT40 TDP1 CPT – growth inhibition of DT40 Tdp1-/-;hTDP1 cells with camptothecin (screen for TDP1 inhibitors) | chicken DT40 Tdp1-/-;hTDP1 cells + 20 nM CPT, ATP luminescence, 48 h | Potency, µM (titrated, usually from 46.2 µM), most hits filed as inhibitors | 420,000 compounds, 12% hits | AID 686979; also: nearly all actives have a fitted effect of over 55% in size
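Chicken DT40 Tdp1-/- cells stably complemented with human TDP1 were seeded at 400 cells/well in medium containing 20 nM camptothecin, exposed to pin-transferred compounds, and grown at 37 °C for at least 48 hr. Viability was read as ATP luminescence.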
HT1080 IDH1KD tx – toxicity to HT-1080 IDH1 knockdown cells (counter line) | HT-1080 IDH1 knockdown viability, ATP luminescence, 48 h | Potency, µM (titrated, usually from 46.1 µM), usual class: cytotoxic | AID 686971 | 360,000 compounds, 2% hits
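Cytotoxicity counter-line: IDH1KD HT-1080, 48 h, CellTiter-Glo. Curves classed by r2, magnitude and activity.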
TDP1 cell noCPT – qHTS for Inhibitors of human tyrosyl-DNA phosphodiesterase 1 (TDP1): qHTS in cells in absence of CPT. DT40 Tdp1-/- hTDP1 cells, no CPT, ATP luminescence, 48 h. AID 686978, 2013. Potency, µM (highest dose often 46.2 µM), hits mostly inhibitors. 420,000 compounds, 15% hits; also: nearly all actives have a fitted effect of over 55% in size
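Growth kinetics read by CellTiter-Glo luminescence after ≥48 hr at 37 °C. Cells: DT40 Tdp1-/- stably carrying human TDP1, 400 per well, compound exposure in the absence of CPT (DMSO vehicle).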
KB-3-1 tox – KB-3-1 parental cell cytotoxicity; AID 1347075; KB-3-1 viability, CellTiter-Glo ATP luminescence, 72 h; Potency, µM (highest dose often 46.1 µM), actives largely listed as cytotoxic; 400,000 compounds, 1.4% hits; also: nearly all actives have a fitted effect of over 60% in size
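KB-3-1 parental drug-naive adenocarcinoma cells in DMEM/10% FBS, incubated 72 h at 37 C with pin-transferred compounds across a concentration series. Viability by CellTiter-Glo luminescence; concentration-response curves fitted after normalization.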
KB-V1 MDR tox – kills drug-selected multidrug resistant KB-V1 cells | KB-V1 MDR cells viability, CellTiter-Glo, 72 h | 400,000 compounds, 3.4% hits | Potency, µM (doses to about 46.1 µM), most hits filed as cytotoxic; also: nearly all actives have a fitted effect of over 60% in size
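KB-V1, DMEM (no phenol red) + 10% FBS; cpd pin-transferred, titration series; 72 h, 37 degrees C; CellTiter-Glo, luminescence. Data normalized, curve-fit.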
HT1080-NT tox – kills 2HG-producing HT-1080-NT fibrosarcoma cells | HT-1080-NT fibrosarcoma viability, CellTiter-Glo ATP luminescence, 48 h | Potency, µM (top dose mostly 46.1 µM), hits mostly cytotoxic | 360,000 compounds, 1.6% hits;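 also: NT is the 2HG producing partner of a matched IDH1 knockdown line; nearly all actives have a fitted effect of over 55% in size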
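Read-out is CellTiter-Glo luminescence after 10 minutes at room temperature, following 48 hours' compound treatment of HT-1080-NT cells (750 cells/well, RPMI, 5% FBS, 37 degrees C).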
A number is an active result; - = inactive; ? = inconclusive; . = no result shown; [ ] = dose if it differs, or a comment. Calls follow the shape of the dose curve; as a rule, active = well fitted curve in the direction sought with a large enough effect; inconclusive = small, poorly fitted or top-dose-only effect, or another doubt; inactive = no such curve, though single readings can be large; an effect the other way counts as inactive or inconclusive.

SMILES	DT40 TDP1 CPT	HT1080 IDH1KD tx	TDP1 cell noCPT	KB-3-1 tox	KB-V1 MDR tox	HT1080-NT tox
Cn1c(CCNC(=O)c2ccccc2F)nnc1SCC(=O)Nc1nncs1	-	-	-	-	-	-
CN(C)CCNC(=O)c1ccc(Sc2ccc(Br)cc2)c([N+](=O)[O-])c1	16.4µM	18.4µM	23.1µM	?	?	23.1µM
COc1ccccc1CNC(=O)C(=O)NCC(c1cccs1)S(=O)(=O)c1ccccc1 (stereo not drawn)	?	.	16µM	-	-	.
CCOC(=O)c1cc(S(=O)(=O)Nc2ccc(OC)c(Cl)c2)[nH]n1	?	.	-	-	?	.
COc1ccc(-n2nc(C(=O)NCC(=O)Nc3cccc(Cl)c3)c3ccccc3c2=O)cc1OC	15µM	-	15µM	-	-	-
O=C(Nc1ccccc1)c1cc(C2CCCN(C(=O)c3ccc4c(c3)CCO4)C2)on1 (stereo not drawn)	-	-	-	-	-	-
COc1ccc(N2CCN(C(=O)CCCSc3nc4ccccc4[nH]3)CC2)cc1	?	-	?	-	-	-
Cc1ccc(Cl)cc1Nc1sc(C(=O)c2ccc(F)cc2)c(N)c1S(C)(=O)=O	16µM	.	?	-	?	.
CCc1nc2c(OCCn3cccc3)cccn2c1N(C)C(=O)CC(C)C	-	-	?	-	-	?
CCOC(=O)N1CCC(NC(=O)CCC(=O)N2CC(C)Oc3ccc(C)cc32)CC1 (stereo not drawn)	?	-	?	-	-	-
CCOC(=O)c1ccc(NC(=O)c2nc[nH]c2C(=O)NC[C@@H](C)O)cc1	-	-	-	-	-	-
Cc1cc(C=C2C(=O)c3ccccc3C2=O)c(C)n1C	-	-	?	-	-	-
O=C(NCC(c1cccnc1)N1CCc2ccccc21)c1ccc(F)c(F)c1 (stereo not drawn)	13µM	.	9.2µM	-	-	.
CCCOc1ccc(F)cc1-c1cc(C(=O)Nc2ccc(C(C)C)cc2)[nH]n1	?	23µM	26µM	?	-	?
O=C1/C(=C/c2cccnc2)SC(=S)N1c1ccccc1	-	-	-	-	-	-
CCc1c(C)sc2c1CCN(Cc1cccc(F)c1)C2c1ccccc1 (stereo not drawn)	?	.	12µM	-	-	.
CC(C)(C)c1ccc(CN2C3=NCCCN3c3ccccc32)cc1	7.3µM	23µM	7.3µM	?	?	?
C[C@@H](NC(=O)[C@H]1O[C@@H](n2cnc3c(N)ncnc32)[C@H](O)[C@@H]1O)c1cccc2ccccc12	-	?	-	-	-	?
COC(=O)c1cc2oc(C)cc2n1Cc1ccc(C)cc1	-	.	?	.	.	.
CCN(CC)c1ccc(/C=C/c2ccccn2)cc1	0.18µM	.	0.28µM	0.33µM	-	.
Fc1ccccc1OCCCCN1CCCCC1	-	-	-	-	-	-
COc1ccc(N2CCN(C(=O)c3ccc(N(C)S(=O)(=O)c4ccc(C)cc4)cc3)CC2)cc1	16µM	-	16µM	-	?	-
CC(=O)c1ccc(NC(=O)Nc2nnc(-c3ccncc3)s2)cc1	.	.	.	-	-	.
Cc1cc(C)cc(NC(=O)Oc2ccccc2N2CCCCC2)c1	-	-	-	-	-	-
CN(CCO)C(=O)c1cn(C2CCCN(Cc3ccc4ccccc4c3)C2)nn1 (stereo not drawn)	-	.	-	.	.	.
C=CCn1c(NC(=O)c2ccccc2Cl)c(C#N)c2nc3ccccc3nc21	16µM	-	21µM	?	8.2µM	-
O=C1c2ccccc2NC(c2ccc(OCc3ccccc3)c(OCc3ccccc3)c2)N1Cc1ccco1 (stereo not drawn)	11µM	.	13µM	-	-	.
O=C1CC(c2nc3ccccc3n2CCCOc2ccccc2)CN1c1ccc(F)cc1 (stereo not drawn)	16µM	.	8.2µM	?	-	.
